Molecules are shown by their SMILES. A number with no mark means an inactive call. For some of these results: Measured potencies and affinities stand elsewhere. The source made the active and inactive calls. Unless noted, no rule for the calls is given here.

Assay [1] is described as follows: antimalarial activity against Dd2 strain (AID 2302;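 active = growth inhibition above 50% at the single 2 µM test dose, taken to imply half-maximal potency below 2 µM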;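 also: 0% = DMSO untreated growth and 100% = chloroquine plus artemisinin killed control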). As to conditions: P. falciparum Dd2 in RBCs, LDH growth readout, 72 h; at 2 µM; stronger effect = higher value.
Assay [2] is described as follows: HepG2 cytotoxicity, primary screen, cytotoxicity control for P. falciparum antimalarial project, cell-based, ATP luminescence (AID 2303;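 active = inhibition above 50%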;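 also: 0% = DMSO wells and 100% = digitonin-killed cells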). As to conditions: HepG2 viability, 24-48 h, at 10 µM, stronger effect = higher value.
Assay [3] deals with L-lactate dehydrogenase (Plasmodium falciparum (isolate CDC / Honduras)) (UniProt Q27743). The assay can be described thus: PfLDH activity inhibition – cell lysate, 3D7 strain, counter-screen for P. falciparum growth inhibition project (AID 2304).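 Also: 0% = vehicle and 100% = reference inhibitor.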 As to conditions: P. falciparum 3D7 crude extract, LDH APAD/NBT absorbance; at 2 µM; stronger effect = higher value.
Assay [4] in a line: inhibition of 3D7 malaria parasite growth – strain 3D7 (AID 2306).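 Also: 0% = DMSO wells and 100% = chloroquine plus artemisinin control wells.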 As to conditions: P. falciparum 3D7 erythrocytic growth, LDH absorbance, 72 h; at 2 µM; stronger effect = higher value.
Assay [5] concerns the target Calcium-dependent protein kinase 1 (Plasmodium falciparum (isolate 3D7)) (UniProt P62344). The assay can be described thus: PfCDPK1 kinase inhibitors, biochemical, TCAMS library (AID 1159585; cut-off not given, nearly all actives have IC50 up to about 0.98 µM;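 also: inhibitors leave more ATP so luminescence rises with inhibition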). As to conditions: recombinant PfCDPK1, Kinase-Glo ATP depletion luminescence. On the technique in general: Kinase-Glo reads ATP consumption through a luciferase reaction.
Assay [6] has as its target Plasmodium falciparum protein kinase 6 (PK6, PF3D7_1337100) (UniProt Q8IDW1). The assay can be described thus: PfPK6 kinase inhibitors, biochemical, TCAMS library (AID 1159586). As to conditions: recombinant PfPK6, Kinase-Glo ATP depletion luminescence.
Assay [7] addresses Protein kinase 7 (PK7), Plasmodium falciparum 3D7 (PF3D7_0213400) (UniProt Q7YTF7). In words: inhibition of Plasmodium PK7 catalytic activity – biochemical, TCAMS antimalarial set, Kinase-Glo luminescence (AID 1159587). As to conditions: recombinant PfPK7, Kinase-Glo ATP depletion luminescence.
Assay [8] concerns the target Calcium-dependent protein kinase 4 (Plasmodium falciparum (isolate 3D7)) (UniProt Q8IBS5). The assay can be described thus: PfCDPK4 kinase inhibitors, biochemical, TCAMS library (AID 1159588; cut-off not given, nearly all actives have IC50 up to about 0.91 µM). As to conditions: recombinant PfCDPK4, Kinase-Glo ATP depletion luminescence.

Calcium-dependent protein kinase 1 (Plasmodium falciparum (isolate 3D7)), sequence (P62344 whole entry, looked up): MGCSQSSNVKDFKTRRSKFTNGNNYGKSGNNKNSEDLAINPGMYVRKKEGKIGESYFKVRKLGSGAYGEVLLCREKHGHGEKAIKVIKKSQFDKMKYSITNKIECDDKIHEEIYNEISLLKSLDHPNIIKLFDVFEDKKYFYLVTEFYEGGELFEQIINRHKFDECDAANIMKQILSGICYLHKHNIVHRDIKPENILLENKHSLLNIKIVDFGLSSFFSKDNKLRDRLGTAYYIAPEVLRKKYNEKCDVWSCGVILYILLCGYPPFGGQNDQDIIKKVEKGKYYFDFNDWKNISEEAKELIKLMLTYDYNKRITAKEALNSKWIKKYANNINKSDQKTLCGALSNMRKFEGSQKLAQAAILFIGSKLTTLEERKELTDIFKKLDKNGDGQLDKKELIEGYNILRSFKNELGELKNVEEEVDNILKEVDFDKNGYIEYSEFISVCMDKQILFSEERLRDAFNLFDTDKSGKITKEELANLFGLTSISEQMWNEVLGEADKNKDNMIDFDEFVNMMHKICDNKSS
Calcium-dependent protein kinase 4 (Plasmodium falciparum (isolate 3D7)), sequence (Q8IBS5 whole entry, looked up): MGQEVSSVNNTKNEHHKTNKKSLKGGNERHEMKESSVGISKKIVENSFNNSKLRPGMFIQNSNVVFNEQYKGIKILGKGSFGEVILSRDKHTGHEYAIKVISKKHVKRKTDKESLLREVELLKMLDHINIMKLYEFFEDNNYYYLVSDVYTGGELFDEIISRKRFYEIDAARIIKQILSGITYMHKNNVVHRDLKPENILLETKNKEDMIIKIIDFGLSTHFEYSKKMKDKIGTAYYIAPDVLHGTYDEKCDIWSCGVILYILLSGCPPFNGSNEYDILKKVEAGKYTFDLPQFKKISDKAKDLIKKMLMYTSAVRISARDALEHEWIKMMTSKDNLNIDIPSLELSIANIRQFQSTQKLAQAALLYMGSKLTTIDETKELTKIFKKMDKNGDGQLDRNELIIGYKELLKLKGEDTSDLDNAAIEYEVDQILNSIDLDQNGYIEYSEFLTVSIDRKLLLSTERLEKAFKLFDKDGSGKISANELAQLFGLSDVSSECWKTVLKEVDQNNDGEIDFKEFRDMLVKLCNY
Plasmodium falciparum protein kinase 6 (PK6, PF3D7_1337100), sequence (Q8IDW1 1-305): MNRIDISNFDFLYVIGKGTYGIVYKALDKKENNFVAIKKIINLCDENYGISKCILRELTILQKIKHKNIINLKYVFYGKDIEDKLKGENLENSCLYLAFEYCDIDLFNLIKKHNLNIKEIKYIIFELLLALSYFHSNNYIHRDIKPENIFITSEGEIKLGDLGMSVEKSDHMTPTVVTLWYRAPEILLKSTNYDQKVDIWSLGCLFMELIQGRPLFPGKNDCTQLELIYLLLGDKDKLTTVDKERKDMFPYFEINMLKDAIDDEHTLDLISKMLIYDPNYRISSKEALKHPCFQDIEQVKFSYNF
Protein kinase 7 (PK7), Plasmodium falciparum 3D7 (PF3D7_0213400), sequence (Q7YTF7 1-343): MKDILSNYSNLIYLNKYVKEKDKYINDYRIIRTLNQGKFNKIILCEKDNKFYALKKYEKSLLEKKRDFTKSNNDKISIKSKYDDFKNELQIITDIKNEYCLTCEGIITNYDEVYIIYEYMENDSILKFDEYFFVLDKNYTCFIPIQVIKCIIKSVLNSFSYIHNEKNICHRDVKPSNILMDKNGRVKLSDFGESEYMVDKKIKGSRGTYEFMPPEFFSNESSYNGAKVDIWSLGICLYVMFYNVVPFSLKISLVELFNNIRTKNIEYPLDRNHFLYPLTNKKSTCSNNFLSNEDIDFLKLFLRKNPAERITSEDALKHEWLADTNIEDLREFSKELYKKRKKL
L-lactate dehydrogenase (Plasmodium falciparum (isolate CDC / Honduras)), sequence (Q27743 whole entry, looked up): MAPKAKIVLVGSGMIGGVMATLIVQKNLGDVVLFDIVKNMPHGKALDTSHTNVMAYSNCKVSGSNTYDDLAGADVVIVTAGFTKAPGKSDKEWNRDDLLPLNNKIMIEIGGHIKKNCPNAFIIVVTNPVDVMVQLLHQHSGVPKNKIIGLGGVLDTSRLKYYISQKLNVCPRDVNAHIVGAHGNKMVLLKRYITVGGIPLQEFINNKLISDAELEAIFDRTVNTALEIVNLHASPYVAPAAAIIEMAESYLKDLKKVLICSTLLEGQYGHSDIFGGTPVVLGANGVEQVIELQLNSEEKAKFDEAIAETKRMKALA

Take `CC(Cc1ccc(C(=O)Nc2ccc(CC(C)NCCc3cccc(Cl)c3)cc2)cc1)NCCc1ccc(C(F)(F)F)cc1` (stereo not given): the values for the growth inhibition in assay [1] and in assay [4] were 88% (active) and 101% (active), respectively. In addition, the inhibition in assay [2] was 98% (active); in assay [3] it was -4%. In addition, the outcome in assay [5], in assay [6], in assay [7] and in assay [8] was inactive.

For `Cc1ccccc1C1CCN(C2CCC(NC(=O)/C=C/c3ccc(F)c(F)c3)CC2)CC1` (stereo not given), the growth inhibition in assay [1] was 7%; in assay [4], 93% (active). Besides, the inhibition in assay [2] was 34%; in assay [3], -1%. Also, the outcome in assay [5], in assay [6], in assay [7] and in assay [8] was inactive.

In the case of `CC(=O)Nc1ccc(CCNC(C)Cc2ccc(C(=O)Nc3ccc(CC(C)NCCc4cccc(Cl)c4)cc3)cc2)cc1` (stereo not given), the figures for the growth inhibition in assay [1] and in assay [4] were 84% (active) and 100% (active), respectively. Besides, the inhibition in assay [2] was 50% (active); in assay [3], -7%. In addition, the result in assay [5], in assay [6], in assay [7] and in assay [8] was inactive.

Take `CN(C)c1ccc(C=C2SC(=N)N(c3nccs3)C2=O)cc1`: the figures for the growth inhibition in assay [1] and in assay [4] were 50% (active) and 97% (active), respectively. In addition, the inhibition was 38% in assay [2] and 2% in assay [3]. Also, the result in assay [5], in assay [6], in assay [7] and in assay [8] was inactive.

Turning to `Cc1cccc2[nH]c(-c3ccc(-c4ccc(CN5CCN(C6CCN(C)CC6)CC5)cc4)s3)nc12`, the growth inhibition in assay [1] and in assay [4] was 101% (active) in each case. The inhibition in assay [2] is 97% (active); in assay [3], -4%. Moreover, the outcome in assay [5], in assay [6], in assay [7] and in assay [8] was inactive.

For the compound `COc1ccc2ccccc2c1CCCCN1CCN(CC(c2ccc(F)cc2)N2CCC2)CC1` (stereo not given), the growth inhibition is 51% (active) in assay [1] and 98% (active) in assay [4]. In addition, the inhibition in assay [2] was 51% (active); in assay [3] it was 9%. In addition, the outcome in assay [5], in assay [6], in assay [7] and in assay [8] was inactive.

`CCn1cc(-c2cc(C(=O)Nc3ccc(OC)cc3C)c3ccccc3n2)c(C)n1`: the values for the growth inhibition in assay [1] and in assay [4] were 100% (active) and 97% (active), respectively. For the same compound, the inhibition is -5% in assay [2] and 2% in assay [3]. The result in assay [5], in assay [6], in assay [7] and in assay [8] was inactive.

Regarding `O=C(/C=C/c1ccc(Cl)c(Cl)c1)N1CCCC(CCCN2CCC(c3c[nH]c4ccccc34)CC2)C1` (stereo not given), the growth inhibition in assay [1] was 15%; in assay [4] it was 89% (active). Besides, the inhibition is 30% in assay [2] and -1% in assay [3]. Besides, the outcome in assay [5], in assay [6], in assay [7] and in assay [8] was inactive.

As for `Clc1ccc(Cn2nc(Br)nc2Br)c(Cl)c1`, the growth inhibition in assay [1] and in assay [4] was 96% (active) in each case. The inhibition in assay [2] is 4%; in assay [3] it was 2%. In addition, the result in assay [5], in assay [6], in assay [7] and in assay [8] was inactive.

For the compound `CC(C)NCc1cccc(-c2ccc(-c3nc4ccc(C(F)(F)F)cc4[nH]3)cc2)c1`, the figures for the growth inhibition in assay [1] and in assay [4] were 96% (active) and 99% (active), respectively. Further, the figures for the inhibition in assay [2] and in assay [3] were 7% and -6%, respectively. Moreover, the outcome in assay [5], in assay [6], in assay [7] and in assay [8] was inactive.

Turning to `CC(C)(C)c1ccc(CN2CCC(CNC(=O)c3cc(-c4ccccc4C(F)(F)F)cs3)C2)cc1` (stereo not given), the growth inhibition is 11% in assay [1] and 92% (active) in assay [4]. The figures for the inhibition in assay [2] and in assay [3] were 61% (active) and -3%, respectively. The result in assay [5], in assay [6], in assay [7] and in assay [8] was inactive.

Regarding `c1ccc2c(NCCCCCCCCNc3ccnc4ccccc34)ccnc2c1`, the growth inhibition in assay [1] was 35%; in assay [4], 101% (active). Besides, the inhibition in assay [2] is 57% (active); in assay [3] it was -1%. In addition, the outcome in assay [5], in assay [6], in assay [7] and in assay [8] was inactive.

As to `Cn1cnc(CCNC(=O)c2cccc(-c3cccc(-c4nc5ccc(C(F)(F)F)cc5[nH]4)c3)c2)c1`, the values for the growth inhibition in assay [1] and in assay [4] were 45% and 100% (active), respectively. Besides, the inhibition in assay [2] was 37%; in assay [3] it was 4%. The outcome in assay [5], in assay [6], in assay [7] and in assay [8] was inactive.

On to `CS(=O)(=O)Nc1ccc2c(C3CCN(CCC4CCN(C(=O)/C=C/c5ccc(Cl)c(Cl)c5)CC4)CC3)c[nH]c2c1`, for which the figures for the growth inhibition in assay [1] and in assay [4] were 63% (active) and 99% (active), respectively. Further, the inhibition is 35% in assay [2] and -3% in assay [3]. The result in assay [5], in assay [6], in assay [7] and in assay [8] was inactive.

Consider `CC(=O)Oc1c(C2CCN(CCCCNC(=O)c3ccc(-c4ccc(C#N)cc4)cc3)CC2)ccc2c1CCCC2`, for which the growth inhibition in assay [1] was 52% (active); in assay [4], 88% (active). For the same compound, the inhibition in assay [2] was 21%; in assay [3], 3%. In addition, the outcome in assay [5], in assay [6], in assay [7] and in assay [8] was inactive.

Take `Cc1cccc2[nH]c(-c3ccc(-c4cccc(NC(=O)Nc5ccc6c(c5)OCO6)c4)cc3)nc12`: the growth inhibition was 39% in assay [1] and 100% (active) in assay [4]. For the same compound, the results for the inhibition in assay [2] and in assay [3] were 28% and -8%, respectively. Moreover, the outcome in assay [5], in assay [6], in assay [7] and in assay [8] was inactive.

As for `Cc1nc(N)nc(N)c1-c1ccc(Br)c([N+](=O)[O-])c1`, the growth inhibition is 2% in assay [1] and 95% (active) in assay [4]. In addition, the results for the inhibition in assay [2] and in assay [3] were 64% (active) and 2%, respectively. The result in assay [5], in assay [6], in assay [7] and in assay [8] was inactive.

For `C[C@@H](NCCc1cccc(Cl)c1)[C@@H](O)c1ccc(OCCCCCCOc2ccc([C@H](O)[C@@H](C)NCCc3cccc(Cl)c3)cc2)cc1`, the growth inhibition in assay [1] and in assay [4] was 100% (active) each time. Also, the inhibition is 96% (active) in assay [2] and -1% in assay [3]. Also, the outcome in assay [5], in assay [6], in assay [7] and in assay [8] was inactive.

On to `CC(C)N(Cc1ccc(-c2ccc(C(F)(F)F)cc2)cc1)C(=O)Cn1c(SCc2cccc(F)c2F)cc(=O)c2cc(CN3CCCCC3)ccc21`, for which the growth inhibition in assay [1] was 59% (active); in assay [4], 103% (active). The inhibition in assay [2] was 97% (active); in assay [3], -8%. Besides, the outcome in assay [5], in assay [6], in assay [7] and in assay [8] was inactive.

As to `CN1CCN(CCCN(Cc2cccc(-c3cccc(CNC4CCCC4)c3)c2)C(=O)/C=C/c2ccccc2)CC1`, the results for the growth inhibition in assay [1] and in assay [4] were 99% (active) and 101% (active), respectively. The figures for the inhibition in assay [2] and in assay [3] were 84% (active) and -5%, respectively. Also, the outcome in assay [5], in assay [6], in assay [7] and in assay [8] was inactive.

By inhibition is commonly meant the change of the read-out against control, counted positive when it falls.
